Test results published in PubChem BioAssay AID1724 (National Center for Advancing Translational Sciences (NCATS), 2009).
Results filed as inconclusive are left out. Values without a mark were called inactive. Active and inactive are the calls of the source. The call rests on the fitted dose curve; in most records, active means well fitted inhibition curve with a large enough effect; inconclusive means small, poorly fitted or top-dose-only effect, or effect the other way; inactive means no such curve, though single readings can be large or run the other way.

Experiment: Confirmation Concentration-Response Assay for Inhibitors of the ERK Signaling Pathway using a Homogeneous Screening Assay
Settings: HEK293 cells, hormone-stimulated phospho-ERK AlphaScreen; series mostly up to 40.9 µM; activity change, negative = inhibition: at the top concentration
Source text: qHTS Assay for Inhibitors of the ERK Signaling Pathway using a Homogeneous Screening Assay
NIH Chemical Genomics Center [NCGC]
NIH Molecular Libraries Screening Centers Network [MLSCN]
Assay Submitter (PI): Dr. Wei Zheng, NCGC/NIH
The Ras/extracellular-signal-regulated kinase (ERK) mitogen activated protein (MAP) kinase signaling pathway (ERK1/2 cascade) plays is a key role in transmitting signals from the cell surface to the nucleus (Nishida and Gotoh 1993; Chang and Karin, 2001). The cascade is initiated by the small G-protein Ras, which recruits Raf […], where activation occurs. Alternatively, this pathway can be activated by elevating intracellular cAMP.
Activation of the ERK pathway is essential in increased cell division and cell survival. Sustained and constitutive activation of the ERK pathway, however, has been linked to uncontrolled cell proliferation, increased cell survival, and tumor progression. Thus, the ERK has been as an attractive target for cancer chemotherapy in the past few years (Sebolt-Leopold and Herrera, 2004). Given its physiological and pathological importance, assessment of ERK phosphorylation has been broadly performed in both basic research and drug discovery. Most assays for the measurement of ERK phosphorylation use the antibody-based detection methods, such as western blot and ELISA. These assays require multiple reagent additions with cell wash steps and are not suitable for high-throughput screening.
The current cell-based ERK phosphorylation assay was performed using AlphaScreen platform. […]
HEK293 cells stably expressing type-1 vasopressin receptor (V1b) were maintained in DMEM medium (Invitrogen, Carlsbad, CA) at 37C under a humidified atmosphere containing 5% CO2 and 95% air. […] The ERK phosphorylation in cells was determined using an AlphaScreen assay kit provided by PerkinElmer. […] AC50 values were determined from concentration-response data modeled with the standard Hill equation. […]
(10) Detect the assay plate in an EnVision plate reader (PerkinElmer) using the AlphaScreen detection mode. […]

Row | SMILES | activity change, negative = inhibition [%] | Potency
1 | CC1=CC(=O)c2c(O)cccc2C1=O | -128 | 
2 | N#Cc1c(Cl)c(Cl)c(Cl)c(C#N)c1Cl |  | 2240 nM (active)
3 | O=C1NC(=O)C(=Cc2ccccc2Oc2ccc(F)cc2)C(=O)N1 | 2.48 | 
